According to PubChem BioAssay (Tox21):
Results filed as inconclusive are left out. Activity calls are given as the source filed them. Unless noted, the call rests on the fitted dose curve; in most records, active means well fitted curve in the direction sought with a large enough effect in the repeat runs; inconclusive means weak or mixed curves; inactive means no such curve, though single readings can be large; an effect the other way counts as inactive or inconclusive.

How the values were obtained:
[1] = qHTS assay for small molecules that induce genotoxicity in human embryonic kidney cells expressing luciferase-tagged ATAD5 (AID 651632); further: nearly all actives have a fitted effect of over 15% in size
In short: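 Test compounds were delivered by pin tool onto HEK293T reporter cells (2,000/well) expressing ATAD5 fused to luciferase. After 16 hr at 37C, 5% CO2, Amplite was added for 30 min at room temperature and luminescence was measured.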

[2] = qHTS assay for small molecule agonists of the p53 signaling pathway - cell viability (AID 651633; calls by dose curve;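 further: p53RE-bla HCT reporter cells with a stable beta-lactamase p53 reporter; series mostly up to about 83 µM; nearly all actives have a fitted effect of over 30% in size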)
In short: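 p53RE-bla cells, seeded at 4,000 per well and rested 5 h at 37 C/5% CO2, received compounds in DMSO for 16 h at 37 C. CellTiter-Glo was then added, and luminescence was read after 30 min at room temperature to gauge cytotoxicity.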

[3] = qHTS assay for small molecules that induce genotoxicity in human embryonic kidney cells expressing luciferase-tagged ATAD5 - cell viability (AID 651634; calls by dose curve; further: nearly all actives have a fitted effect of over 25% in size)
In short: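 Quantitative high-throughput format. HEK293T cells expressing ATAD5 fused to luciferase were plated at 2,000 cells/well and treated 15.5 hr with compound versus DMSO. Viability was determined by fluorescent live-cell protease substrate, 30 min at 37C.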

[4] = qHTS assay for small molecule disruptors of the mitochondrial membrane potential - cell viability (AID 720634; calls by dose curve;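 further: human HepG2 liver cancer cells; series mostly up to about 83 µM; nearly all actives have a fitted effect of over 20% in size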)
In short: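 Same-well counter-screen: following the MMP dye addition, CellTiter-Glo was added to 1 hr compound-treated HepG2 cells and luminescence read after 30 min at room temperature.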

[5] = qHTS assay for small molecule disruptors of the mitochondrial membrane potential (AID 720635)
In short: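 HepG2 cells (2,000/well) attached overnight at 37C, then took compound for 1 hr at 37C, 5% CO2. Mito-MPS dye was added for 30 min; fluorescence was read at 490/535 nm (monomers) and 540/590 nm (aggregates).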

[6] = qHTS assay to test for compound auto fluorescence at 590 nm (red) in HepG2 cells (AID 720674)
In short: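 Intrinsic compound fluorescence in the red window (Ex/Em 540/590 nm) is measured in attached HepG2 cells exposed for 1 hr, DMSO vehicle as baseline, benchmarked to Rose Bengal sodium.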

[7] = qHTS assay to test for compound auto fluorescence at 535 nm (green) in HepG2 cells (AID 720675)
[8] = qHTS assay to test for compound auto fluorescence at 460 nm (blue) in HEK293 cells (AID 720678)
In short: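 Measured: blue fluorescence (Ex 405/Em 460 nm) of compound-treated HEK293 cells, incubated overnight at 37C with 5% CO2 and scaled to triamterene equivalents.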

[9] = qHTS assay to test for compound auto fluorescence at 590 nm (red) in HEK293 cells (AID 720679)
In short: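 Using HEK293 cells at 2,000 per well, the screen added 23 nL of each compound after cell attachment and incubated overnight (37C, 5% CO2). The plate reader then captured red-label fluorescence, Ex/Em 540/590nm.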

[10] = qHTS assay to test for compound auto fluorescence at 535 nm (green) in HEK293 cells (AID 720680)
[11] = qHTS assay to test for compound auto fluorescence at 460 nm (blue) in HEK293 cell free culture (AID 720681)
In short: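 Test compounds were pinned into cell-free culture medium (DMEM with 10% FBS) and fluorescence was read directly at Ex/Em 405/460 nm. Signals were expressed as fluorescence equivalents of triamterene, with DMSO vehicle as control.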

[12] = qHTS assay to test for compound auto fluorescence at 535 nm (green) in HEK293 cell free culture (AID 720682)
In short: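 DMEM + 10% FBS, cell-free; cpd or DMSO pinned in; Ex485/Em535 read; output as fluorescein-equivalent signal.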

[13] = qHTS assay to test for compound auto fluorescence at 590 nm (red) in HEK293 cell free culture (AID 720683)
In short: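 Tox21 10K library compounds were pinned into cell-free DMEM with 10% FBS and fluorescence was read at excitation 540 nm. Activity is expressed as Rose Bengal sodium equivalency.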

[14] = qHTS assay to test for compound auto fluorescence at 590 nm (red) in HepG2 cell free culture (AID 720684)
In short: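 Ex 540 / Em 590 nm read of compound in cell-free MEM (10% FBS). Rose Bengal sodium reference.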

[15] = qHTS assay to test for compound auto fluorescence at 460 nm (blue) in HepG2 cell free culture (AID 720685)
In short: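 Cell-free plates of MEM plus 10% FBS received 23 nL compound or DMSO vehicle; blue-channel (405/460 nm) intensity scored against triamterene as reference fluorophore.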

[16] = qHTS assay to test for compound auto fluorescence at 535 nm (green) in HepG2 cell free culture (AID 720686)
[17] = qHTS assay to test for compound auto fluorescence at 460 nm (blue) in HepG2 cells (AID 720687)
In short: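 Cells (2,000/well in MEM with 10% FBS) attached overnight at 37 C, then were exposed to compound or DMSO for 1 hr at 37 C, 5% CO2. Fluorescence read at Ex/Em 405/460 nm, expressed as triamterene-equivalent signal.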

[18] = biological target: Glucocorticoid receptor (Homo sapiens) (UniProt P04150); experiment: qHTS assay to identify small molecule agonists of the glucocorticoid receptor (GR) signaling pathway (AID 720691; active means well fitted activation curve with a large enough effect in the signal ratio in the repeat runs, not every such curve was filed as active; the % refers to the signal ratio)
Chain of Glucocorticoid receptor (Homo sapiens) (P04150 whole entry, looked up): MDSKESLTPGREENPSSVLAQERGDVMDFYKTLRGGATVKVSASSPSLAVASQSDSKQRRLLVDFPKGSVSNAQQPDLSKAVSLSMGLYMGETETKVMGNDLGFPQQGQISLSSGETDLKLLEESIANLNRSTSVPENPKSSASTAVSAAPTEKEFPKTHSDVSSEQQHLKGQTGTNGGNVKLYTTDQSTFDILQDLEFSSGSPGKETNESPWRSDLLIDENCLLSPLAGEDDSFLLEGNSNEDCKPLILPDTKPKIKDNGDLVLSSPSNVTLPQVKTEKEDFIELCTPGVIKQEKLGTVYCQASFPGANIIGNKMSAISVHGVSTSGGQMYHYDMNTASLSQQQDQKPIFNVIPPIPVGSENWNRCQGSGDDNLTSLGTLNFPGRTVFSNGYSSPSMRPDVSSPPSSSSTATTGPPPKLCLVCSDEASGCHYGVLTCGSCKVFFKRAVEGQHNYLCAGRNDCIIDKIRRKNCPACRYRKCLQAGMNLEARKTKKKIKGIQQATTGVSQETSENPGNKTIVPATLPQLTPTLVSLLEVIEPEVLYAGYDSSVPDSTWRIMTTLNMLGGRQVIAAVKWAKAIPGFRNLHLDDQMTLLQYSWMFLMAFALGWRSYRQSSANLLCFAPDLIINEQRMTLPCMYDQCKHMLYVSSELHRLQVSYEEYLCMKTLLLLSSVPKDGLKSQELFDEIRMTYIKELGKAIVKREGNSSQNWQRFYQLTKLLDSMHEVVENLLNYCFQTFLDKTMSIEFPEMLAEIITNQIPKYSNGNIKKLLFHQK
In short: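 A HeLa cervical cancer line expressing GR and a glucocorticoid response element-driven beta-lactamase gene is treated with compounds for 18 h; LiveBLAzer B/G FRET substrate is then applied and fluorescence read.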

[19] = biological target: Glucocorticoid receptor (Homo sapiens) (UniProt P04150); experiment: qHTS assay to identify small molecule antagonists of the glucocorticoid receptor (GR) signaling pathway (AID 720692; active means well fitted inhibition curve with a large enough effect in the signal ratio in the repeat runs, not every such curve was filed as active; the % refers to the signal ratio)
In short: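 GRE-bla HeLa line, dex-stimulated (5 nM final). Compound exposure 18 h, 37 C. Beta-lactamase FRET read after 2 h RT substrate.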

[20] = qHTS assay to identify small molecule antagonists of the glucocorticoid receptor (GR) signaling pathway - cell viability counter screen (AID 720693); further: nearly all actives have a fitted effect of over 55% in size
[21] = qHTS assay for identifying genotoxic compounds that show differential cytotoxicity against isogenic chicken DT40 cell lines with known DNA damage response pathways - wild type cell line (AID 743012); further: potency means the concentration at half of the fitted maximal effect; nearly all actives have a fitted effect of over 60% in size
In short: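 300 wt DT40 cells/well; cpd (DMSO) pintool-transferred after ~0.5 h at 37 C/5% CO2; 40 h incubation; CellTiter-Glo added, 30 min RT; luminescence read.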

[22] = qHTS assay to identify small molecule antagonists of the androgen receptor (AR) signaling pathway - cell viability counter screen (AID 743033; further: nearly all actives have a fitted effect of over 45% in size)
[23] = qHTS assay to identify small molecule antagonists of the androgen receptor (AR) signaling pathway using the MDA cell line - cell viability counter screen (AID 743041; further: nearly all actives have a fitted effect of over 45% in size)
In short: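 In this qHTS counter assay, fluorescence intensity after CellTiter-Fluor addition indicated viability of MDA-kb2 AR-luc cells given compounds and R1881 for 16 h at 37C.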

[24] = qHTS assay to identify small molecule antagonists of the thyroid receptor (TR) signaling pathway - cell viability counter screen (AID 743064); further: nearly all actives have a fitted effect of over 50% in size
In short: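 Viability of T3-stimulated (1 nM final) GH3.TRE-Luc cells is measured by CellTiter-Fluor fluorescence after 23.5 h compound exposure at 37 °C plus 30 min reagent incubation.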

[25] = test system: thyroid hormone receptor (rat, GH3 cells); experiment: qHTS assay to identify small molecule agonists of the thyroid receptor (TR) signaling pathway (AID 743066; calls by dose curve)
[26] = biological target: Estrogen receptor (Homo sapiens) (UniProt P03372); experiment: qHTS assay to identify small molecule antagonists of the estrogen receptor alpha (ER-alpha) signaling pathway (AID 743069; active means well fitted curve in the direction sought with a large enough effect in the signal ratio in the repeat runs, not every such curve was filed as active; the % refers to the signal ratio)
Chain of Estrogen receptor (Homo sapiens) (P03372 whole entry, looked up): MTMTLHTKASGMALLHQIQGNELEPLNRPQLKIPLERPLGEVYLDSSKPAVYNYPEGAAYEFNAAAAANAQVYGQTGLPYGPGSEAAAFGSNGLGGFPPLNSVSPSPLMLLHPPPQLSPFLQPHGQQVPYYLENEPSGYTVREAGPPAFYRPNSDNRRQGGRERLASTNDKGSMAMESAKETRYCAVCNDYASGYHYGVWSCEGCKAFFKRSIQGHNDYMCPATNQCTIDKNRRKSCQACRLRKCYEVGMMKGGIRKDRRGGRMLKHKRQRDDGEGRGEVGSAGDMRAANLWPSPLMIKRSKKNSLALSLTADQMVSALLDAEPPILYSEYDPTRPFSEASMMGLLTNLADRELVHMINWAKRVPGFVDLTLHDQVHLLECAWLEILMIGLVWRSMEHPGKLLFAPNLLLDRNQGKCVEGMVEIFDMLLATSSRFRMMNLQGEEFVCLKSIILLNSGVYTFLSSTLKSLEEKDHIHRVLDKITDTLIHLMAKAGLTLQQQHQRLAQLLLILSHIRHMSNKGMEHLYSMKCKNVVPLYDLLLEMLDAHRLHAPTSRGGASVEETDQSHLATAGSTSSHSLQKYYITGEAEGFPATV
In short: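 A 17beta-estradiol challenge was applied right after compound transfer to ER-alpha-UAS-bla HEK293 cells previously kept in charcoal-stripped serum. Plates stood 18 hr at 37C and 5% CO2; fluorescence was read following 2 hr FRET substrate loading at room temperature.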

[27] = biological target: Estrogen receptor (Homo sapiens) (UniProt P03372); experiment: qHTS assay to identify small molecule agonists of the estrogen receptor alpha (ER-alpha) signaling pathway (AID 743075; calls by dose curve;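 further: HEK293 GripTite cells with ER-alpha and UAS-driven beta-lactamase reporter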)
[28] = biological target: Estrogen receptor (Homo sapiens) (UniProt P03372); experiment: qHTS assay to identify small molecule agonists of the estrogen receptor alpha (ER-alpha) signaling pathway using the BG1 cell line (AID 743079); further: nearly all actives have a fitted effect of over 20% in size
[29] = qHTS assay to identify small molecule antagonists of the estrogen receptor alpha (ER-alpha) signaling pathway using the BG1 cell line (AID 743080; calls by dose curve;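 further: BG1 cells stimulated with 17beta-estradiol alongside compound; series mostly up to about 70 µM; nearly all actives have a fitted effect of over 25% in size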)
In short: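 Quantitative HTS on the Tox21 10K library: BG1 cells with endogenous ER-alpha and ERE-luciferase reporter, 17beta-estradiol stimulation, 21.5 h compound exposure, luminescence endpoint with parallel fluorescence cytotoxicity counter-read.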

Aromatase (Homo sapiens) = Aromatase (Homo sapiens) (UniProt P11511); experiment: qHTS assay to identify aromatase inhibitors (AID 743083); further: series mostly up to about 70 µM; nearly all actives have a fitted effect of over 55% in size
Chain of Aromatase (Homo sapiens) (P11511 whole entry, looked up): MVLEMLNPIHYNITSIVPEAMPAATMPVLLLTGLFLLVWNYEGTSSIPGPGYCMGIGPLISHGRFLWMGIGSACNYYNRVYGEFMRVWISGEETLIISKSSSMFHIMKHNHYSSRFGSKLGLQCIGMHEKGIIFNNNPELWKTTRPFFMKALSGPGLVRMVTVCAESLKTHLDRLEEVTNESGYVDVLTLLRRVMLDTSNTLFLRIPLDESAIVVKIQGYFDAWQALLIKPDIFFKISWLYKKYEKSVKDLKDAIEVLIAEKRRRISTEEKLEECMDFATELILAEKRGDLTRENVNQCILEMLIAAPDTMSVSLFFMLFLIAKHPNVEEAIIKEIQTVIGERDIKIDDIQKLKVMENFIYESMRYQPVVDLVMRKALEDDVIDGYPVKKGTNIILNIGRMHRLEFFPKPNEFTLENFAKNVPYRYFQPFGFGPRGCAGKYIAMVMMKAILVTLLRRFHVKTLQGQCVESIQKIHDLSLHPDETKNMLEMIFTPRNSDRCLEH

[30] = qHTS assay to identify aromatase inhibitors - cell viability counter screen (AID 743084);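 further: cells stimulated with testosterone during compound exposure; nearly all actives have a fitted effect of over 55% in size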
[31] = qHTS assay to identify small molecule that activate the aryl hydrocarbon receptor (AhR) signaling pathway - cell viability counter screen (AID 743086);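 further: HepG2 liver cells carrying the AhR DRE luciferase reporter; series mostly up to about 70 µM; nearly all actives have a fitted effect of over 45% in size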
In short: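 HepG2-AhR-luc (HG2L7.5c1) cells, 4000/well, were preincubated 5 h at 37C, exposed to compound in qHTS format for 24 hr at 37C, then given CellTiter-Fluor for 30 min; viability was read as fluorescence in the reporter wells.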

[32] = biological target: Acetylcholinesterase (Homo sapiens) (UniProt P22303); experiment: Acetylcholinesterase (AChE) small molecule antagonists: enzyme-based qHTS assay with human liver microsomes (AID 1347399; calls by dose curve; further: nearly all actives have a fitted effect of over 60% in size); details: Potency: qHTS inhibition; outcome: qHTS inhibition
Chain of Acetylcholinesterase (Homo sapiens) (P22303 whole entry, looked up): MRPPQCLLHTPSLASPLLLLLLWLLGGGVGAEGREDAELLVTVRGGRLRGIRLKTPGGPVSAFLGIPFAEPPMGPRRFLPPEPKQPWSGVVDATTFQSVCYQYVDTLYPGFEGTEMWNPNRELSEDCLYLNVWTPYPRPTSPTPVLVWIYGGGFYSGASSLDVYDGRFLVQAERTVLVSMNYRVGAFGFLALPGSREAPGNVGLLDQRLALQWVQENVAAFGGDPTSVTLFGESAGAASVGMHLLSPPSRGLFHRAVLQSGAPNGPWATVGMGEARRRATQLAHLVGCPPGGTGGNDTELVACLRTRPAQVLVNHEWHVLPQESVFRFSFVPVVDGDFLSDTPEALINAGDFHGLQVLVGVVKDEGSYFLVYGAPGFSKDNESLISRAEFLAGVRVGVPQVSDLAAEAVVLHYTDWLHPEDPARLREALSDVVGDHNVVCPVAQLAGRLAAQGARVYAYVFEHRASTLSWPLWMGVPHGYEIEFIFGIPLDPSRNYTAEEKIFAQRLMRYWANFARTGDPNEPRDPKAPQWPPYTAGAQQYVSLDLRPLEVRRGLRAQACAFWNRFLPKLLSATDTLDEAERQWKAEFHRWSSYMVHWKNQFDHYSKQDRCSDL
In short: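 Recombinant human AChE (50 mU/mL in the enzyme mix) and human liver microsomes (0.25 mg/mL final) were preincubated with compound and NADPH (0.25 mg/mL final) for 30 min at 37 C. Acetylthiocholine/DTNB was then added; thiocholine was read colorimetrically after 10 min at room temperature.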

[33] = biological target: Acetylcholinesterase (Homo sapiens) (UniProt P22303); experiment: Acetylcholinesterase (AChE) small molecule antagonists: fluorescence cell-based qHTS assay (AID 1347398; calls by dose curve; further: nearly all actives have a fitted effect of over 50% in size; further: potency means the concentration at half of the fitted maximal effect); details: Potency: AChE activity; outcome: AChE activity
In short: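 Using neuroblastoma SH-SY5Y cells as the enzyme source, test chemicals are preincubated 30 min at 37 C; AChE-driven acetylthiocholine cleavage is then quantified by thiocholine-dependent Thiolite Green fluorescence after 40 min at room temperature.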

[34] = qHTS assay to identify small molecule antagonists of the estrogen receptor alpha (ER-alpha) signaling pathway using the BG1 cell line - cell viability counter screen (AID 743081);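 further: compound given together with 17beta-estradiol as the ER stimulus; series mostly up to about 70 µM; nearly all actives have a fitted effect of over 45% in size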

Measured: Potency

Cc1ccc2c(c1)[C@]13CCCC[C@@H]1[C@H](C2)N(C)CC3
active: [21] 26.6 µM
inactive: [1] | [2] | [3] | [4] | [5] | [6] | [7] | [8] | [9] | [10] | [11] | [12] | [13] | [14] | [15] | [16] | [17] | [18] | [19] | [20] | [22] | [23] | [24] | [25] | [26] | [27] | [28] | [29] | Aromatase (Homo sapiens) | [30] | [31]

CCN(CC)CCNC(=O)c1cc(Cl)c(N)cc1OC
inactive: [32]

CCN(CC)CCNC(=O)c1cc(Br)c(N)cc1OC
inactive: [32]

CCCCCCCCCCC[C@@H](C[C@@H]1OC(=O)[C@H]1CCCCCC)OC(=O)[C@H](CC(C)C)NC=O
inactive: [32]

CC[C@@]1([C@@H]2O[C@@H]([C@H]3O[C@@](O)(CO)[C@H](C)C[C@@H]3C)C[C@@H]2C)CC[C@H]([C@]2(C)CC[C@]3(C[C@H](O)[C@@H](C)[C@@H]([C@@H](C)[C@@H](OC)[C@H](C)C(=O)O)O3)O2)O1 (stereo in doubt)
inactive: Aromatase (Homo sapiens)

Cc1ccc(CCn2c3c(c4cc(Cl)ccc42)CN(C)CC3)cn1
active: [33] 19.5 µM
inactive: [32]

CC[C@@H](O)C(C[C@@H](C)N(C)C)(c1ccccc1)c1ccccc1
inactive: [1] | [2] | [4] | [6] | [7] | [8] | [9] | [10] | [11] | [12] | [13] | [14] | [15] | [16] | [17] | [18] | [19] | [20] | [22] | [23] | [26] | [27] | [29] | [34] | Aromatase (Homo sapiens) | [30] | [31]
active: [21] 55.1 µM

CCO[Si](CCCSSSSCCC[Si](OCC)(OCC)OCC)(OCC)OCC
inactive: [33] | [32]
